Data taken from ChEMBL document CHEMBL3988442, “University of Dundee, Small-Polar-MMV Screening Library” (2021).
Screen size: about 38,000 compounds; about 1,200 (3.2%) showed an effect of 50% or more. The median lay at about -58%. This is one part of a sample in which strong results are shown more often than they occur.

test system: Plasmodium falciparum; assay: Calibr Malaria Delayed Death Assay SOP; type: functional, organism-based; set-up: scale not given: in the data most compounds retested in dose-response had high values; details: concentration 4.99e-06 (unit not given; other assays of the set use mol/L)

Row | Compound | Percent Effect
1 | Cc1ccc(CN(CCN(C)C)C(=O)Nc2ccc(C)c(C#N)c2)s1 | 40.03%
2 | CCN(CC)C(CNS(=O)(=O)c1ccc(C(=O)NC)cc1)c1ccco1 (configuration not stated) | -34.47%
3 | Cc1nn(C)c(Cl)c1C1CCCN1C(=O)c1ccnn1C (configuration not stated) | -125.5%
4 | CCc1cnc(N)nc1NC(C)c1ccc(C)c(C)c1 (configuration not stated) | 72.97%
5 | COC(=O)c1ccc(C(=O)N2CCC(c3nnc(C)s3)CC2)cc1 | -39.58%
6 | CC[C@H]1CN2CC[C@H]1C[C@@H]2CNC(=O)Nc1cc(OC)cc(OC)c1 | 63.7%
7 | CC1=N[C@@]2(CC[C@@H]3CN(CC(=O)N(C)C)C[C@@H]32)C(=O)N1CC1CC1.O=C(O)C(F)(F)F | -113.5%
8 | CCCN(C)CC1CCN(c2ncc(Br)cn2)C1 (configuration not stated) | -74.37%
9 | Cn1cnc(S(=O)(=O)N2CC3(CCN(c4ccccc4)C3)C2)c1.O=C(O)C(F)(F)F | 1.109%
10 | COc1ccc([C@@H]2NC(=O)N[C@H]3OCCC[C@H]32)cc1 | 13.26%
11 | Cc1nc(CNC2CCCN(c3cccnn3)C2)no1 (configuration not stated) | -95.1%
12 | Cc1cnc(N(C)Cc2cnc3ccccc3n2)nc1N(C)C | -4.617%
13 | Cc1noc(CN(C)C2CCCN(Cc3noc(C4CC4)n3)C2)n1 (configuration not stated) | -141.9%
14 | CCN(C(=O)C1=NN(c2ccccc2)C(=O)CN1)c1ccccc1 | -71.25%
15 | CCNC(=O)[C@@H]1C[C@H](N)CN1c1cc(C(F)(F)F)nc(N2CCCC2)n1 | 54.16%
16 | COc1ccc(CN2CCOC[C@H](Oc3cccnc3)C2)cc1 | -114.4%
17 | Cc1nn(C)c2nc(N3CCNC(=O)C3Cc3ccccc3)sc12 (configuration not stated) | -89.32%
18 | CC[C@]12CN3C[C@](CC)(CN(C1)C3c1[nH]c(=O)[nH]c(=O)c1C)C2=O (some centres not stated) | -91.51%
19 | COc1cc(CN2CCCC23CCN(c2ccccn2)CC3)ccc1F | 1.862%

Row | Compound | Percent Effect
20 | CC(C)N1[C@H](Cn2cccn2)C[C@@H]2CN(Cc3ccoc3)CC[C@@H]21.O=C(O)C(F)(F)F.O=C(O)C(F)(F)F.O=C(O)C(F)(F)F | 39.12%
21 | COCCc1noc(C2CCCN(c3nc(N)nc4c3CCCC4)C2)n1 (configuration not stated) | -100.3%
22 | CCN(C)C[C@@H]1CN(S(=O)(=O)c2cccc(Cl)c2)C[C@@H]1CO | 74.38%
23 | CCN(c1ccc(C(=O)NCc2cc[nH]n2)cc1)C(C)C | 57.8%
24 | COCCN(C)C[C@@H]1CN(C(=O)c2ccc(SC)cc2)C[C@@H]1CO | -5.304%
25 | O=C(C[C@@H]1COC[C@H]2CN(Cc3cccnc3)C[C@@H]12)N1CCCC1.O=C(O)C(F)(F)F.O=C(O)C(F)(F)F | -138.8%
26 | Cc1cc(C(=O)NCc2cccnc2N2CCc3ccccc3C2)[nH]n1 | -34.77%
27 | Cn1cc(CN2CCC3(CCCN(Cc4ccccn4)C3)CC2)cn1 | -52.6%
28 | Cc1cc2ccccc2n1CCC(=O)N1CCCC(O)(CN(C)C)CC1 (configuration not stated) | 54.68%
29 | CCC(c1ccc(F)cc1)N1CCn2c(CO)nnc2C1 (configuration not stated) | -61.64%
30 | Cc1cc(C)n(Cc2ccc(-c3noc(C(=O)NCCO)n3)cc2)n1 | -66.65%
31 | O=C(O)C(F)(F)F.O=C(O)C(F)(F)F.O=C(O)C(F)(F)F.c1cnc(N2CCC3(CCN(Cc4cccnc4)CC3)CC2)nc1 | -79.89%
32 | O=C(O)C(F)(F)F.O=C(O)C(F)(F)F.O=C(c1ccco1)N1C[C@H]2CCCN(Cc3ccncc3)[C@H]2C1 | -22.95%
33 | O=C(Nc1ccccc1)[C@H]1C[C@@H]2CN(C(=O)Nc3ccccc3)C[C@H]1O2 | 18.72%
34 | COc1ccc(-c2ccc(C(=O)N3CCC[C@@H]3CO)o2)cc1 | -98.07%
35 | CC(C#N)CSc1ccccc1NCC(=O)NC(C1CC1)C1CC1 (configuration not stated) | 54.59%
36 | CCSc1cc(C(=O)NC2CCN(C(=O)c3ccncc3)CC2)ccn1 | -119%
37 | Cc1nc(N)ccc1CC1COc2ccccc2C1 (configuration not stated) | 39.32%
38 | COc1ccc(-c2csc3c2c(N)nc(=O)n3CCN(C)C)cc1 | -27.97%

Row | Compound | Percent Effect
39 | O=C(NCc1ccco1)[C@H]1CC[C@@H]2[C@@H](CCN2c2ncccn2)O1.O=C(O)C(F)(F)F | -5.9%
40 | O=S(=O)(NCC1(c2cccs2)CCOCC1)c1ccc2c(c1)OCCO2 | -63.38%
41 | COCCN1CCC(NCc2cccc(C)c2)C1 (configuration not stated) | -16.89%
42 | COc1ccc2c(c1)C1(CCNCC1)CC2NC1CC1.Cl.Cl (configuration not stated) | -4.171%
43 | CNC(=O)C1CCN(Cc2nc(-c3ccc(SC)cc3)oc2C)C1 (configuration not stated) | -104%
44 | O=C(Nc1cccc2c1CCCC2)c1cccnc1N1CCCNCC1 | 53.52%
45 | CNS(=O)(=O)c1cccc(C(C)NCc2ccsc2)c1 (configuration not stated) | 66.25%
46 | CCCS(=O)(=O)N1CCN(C(C)(C)CO)CC1 | -101.2%
47 | CCC[C@@H]1CN(C(=O)c2ccccc2-c2ccccc2)C[C@H]1N(C)C | 18.3%
48 | COCCNC(=O)NCc1cccc(-n2ccnc2)c1 | -31.59%
49 | Cc1c(C)n(Cc2ccccn2)c2nc3c(c(N)c12)CCCCCC3 | 58.63%
50 | Cc1cc(C2CCCN2C(=O)NCc2c(C)cc(C)[nH]c2=O)on1 (configuration not stated) | -57.59%
51 | Cc1cnn(CC2CCCN2C(=O)c2n[nH]c3ccccc23)c1 (configuration not stated) | -56.22%
52 | CN(CCO)C[C@@H]1CN(C(=O)c2c(F)cccc2Cl)C[C@@H]1CO | -48.12%
53 | CC1CCN(CCNC(=O)c2ccn(-c3ccccc3)n2)CC1 | 21.68%
54 | O=C(c1cnccn1)N1C[C@@H]2CC[C@H](C1)N(S(=O)(=O)c1cccnc1)C2 | -81.69%
55 | O=S(=O)(c1ccc(F)cc1Cl)N1CCCC1c1ccncc1 (configuration not stated) | -22.12%
56 | CCC(=O)N1CCC(c2cncc(Oc3cccnc3)n2)CC1 | -187.7%
57 | COc1cccc2c1ccn2CC(=O)Nc1nc[nH]n1 | -178.4%
